PubChem BioAssay AID1721 (National Center for Advancing Translational Sciences (NCATS), 2009)
In all, about 290,000 compounds went through this assay and about 1,100 (0.38%) were called active. Shown is part of a subset that was picked to be rich in actives. A call without a number means that no potency is given here. A number with no mark means an inactive call. Calls follow the shape of the dose curve; as a rule, active = well fitted inhibition curve with a large enough effect; inconclusive = small, poorly fitted or top-dose-only effect, or another doubt; inactive = no such curve, though single readings can be large or run the other way.

target: Pyruvate kinase (Leishmania mexicana) (UniProt Q27686); assay: qHTS Assay for Inhibitors of Leishmania Mexicana Pyruvate Kinase (LmPK); conditions: purified LmPK, Kinase-Glo ATP luminescence, 1 h; series mostly up to 57.5 µM
From the text: NIH Chemical Genomics Center [NCGC] Malcolm Walkinshaw, Hugh Morgan, Linda Gilmore University of Edinburgh, UK MLPCN Grant: 1 R03 MH085697-01 NCGC Assay Overview: Pyruvate kinase (L. Mexicana) (LmPK) enzyme was supplied as a highly purified (>95% pure) sulphate-free preparation from University of Edinburgh, UK and assayed for its ability to generate ATP from ADP using phosphoenolpyruvate (PEP) as a substrate. ATP generation was detected in a coupled reaction by luciferase-mediated luminescence, an ATP-dependent process. […] The enzyme was assayed at an intermediate level of activity to screen for both inhibitors and activators.
NCGC Assay Protocol Summary: Three uL of enzyme mix (kept on ice) in assay buffer (50 mM Imidazole pH7.2, 50 mM KCl, 7 mM MgCl2, 0.01% Tween 20, 0.05% BSA) containing PEP (0.5 mM final concentration) and LmPK (0.1 nM final concentration) was dispensed into white solid bottom 1,536 well microtiter plates. 23 nL of compound were delivered by a pin tool and 1 uL of ADP mix in assay buffer (r.t; 0.1 mM final ADP concentration) was added. Plates were incubated at room temperature for 1 hour. Two uL of detection mix (Kinase-Glo, Promega; at 4 degree Celsius protected from light) was added and luminescence read by a ViewLux (Perkin Elmer) at 1 second exposure/plate. Data were normalized to the uninhibited and AC100 inhibition (no enzyme). To monitor activation, the first column contained a five-fold concentration of LmPK (0.5 nM).
Potency is read from the fitted curve at half-maximal effect.

Chain of Pyruvate kinase (Leishmania mexicana) (Q27686 whole entry, looked up): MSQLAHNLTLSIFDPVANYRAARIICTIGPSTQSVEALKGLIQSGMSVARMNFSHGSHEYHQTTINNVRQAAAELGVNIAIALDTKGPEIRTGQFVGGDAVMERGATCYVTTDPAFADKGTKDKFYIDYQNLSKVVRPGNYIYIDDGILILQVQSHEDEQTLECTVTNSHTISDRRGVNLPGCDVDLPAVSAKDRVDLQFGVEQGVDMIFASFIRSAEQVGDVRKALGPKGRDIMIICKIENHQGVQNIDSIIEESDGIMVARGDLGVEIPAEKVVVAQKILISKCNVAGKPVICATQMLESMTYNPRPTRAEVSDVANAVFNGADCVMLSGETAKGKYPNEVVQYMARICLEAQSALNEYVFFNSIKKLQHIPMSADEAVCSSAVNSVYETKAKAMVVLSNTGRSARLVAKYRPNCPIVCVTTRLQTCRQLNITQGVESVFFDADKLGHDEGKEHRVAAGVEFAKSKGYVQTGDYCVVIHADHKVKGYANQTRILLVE

| SMILES | Potency | activity change, negative = inhibition |
| --- | --- | --- |
| COc1cccc(NC(=O)[C@H](Cc2c[nH]c3ccccc23)NC(=O)[C@@H]2Cc3ccccc3CN2)c1 | inactive | – |
| COC(=O)c1c(NC(=O)COC(=O)[C@@H](NS(=O)(=O)c2ccccc2)C(C)C)sc2c1CCC2 | inactive | – |
| COc1ccc(CCN2CC(C(=O)NCCN3CCNC3=O)CCC2=O)cc1 (stereo unspecified) | inactive | – |
| COc1ccc(C(=O)O/N=C(\N)c2ccccn2)cc1[N+](=O)[O-] | inactive | – |
| O=C(O)CCN=C1CCc2ccccc2N1 | inactive | – |
| O=C(c1cc(-c2ccc(O)cc2)on1)N1CCOCC1 | inactive | – |
| COc1ccc(OC)c(-n2c(-c3ccn[nH]3)n[nH]c2=S)c1 | 20 µM (active) | – |
| N/C(=N\OC(=O)c1ccc([N+](=O)[O-])cc1)c1ccccn1 | 5.01 µM (active) | – |
| CCOC(=O)C(C)n1cnc2c(nnn2-c2ccc(F)cc2)c1=O (stereo unspecified) | inactive | – |
| c1ccc(Cc2ccc(OCCn3ccnc3)cc2)cc1 | inactive | – |
| CN(Cc1nc2ccccc2s1)C(=O)c1ccc(F)cc1 | inactive | – |
| C=CCn1c(C)cc(C2=NNC(=NCC)SC2)c1C | 14.1 µM (active) | – |
| O=c1oc2ccccc2cc1-c1csc(Nc2ccc(O)cc2)n1 | inactive | – |
| O=C(Nc1ncc([N+](=O)[O-])s1)C1COc2ccccc2O1 (stereo unspecified) | inactive | – |
| CCOc1ccccc1NS(=O)(=O)c1cc2c3c(c1)C(C)C(=O)N3CCC2 (stereo unspecified) | inactive | – |
| COc1cccc(C(=O)Nc2ccc(N3CCCC3)cc2)c1 | 14.1 µM (active) | – |
| COc1ccc(-c2cn3ccc(C)cc3n2)cc1 | 8.91 µM (active) | – |
| COc1ccc(S(=O)(=O)NCCCCOc2ccc(Cl)cc2)cc1 | inactive | – |
| COc1ccc2cc(S(=O)(=O)Nc3ccccn3)ccc2c1 | inactive | – |
| O=C(Nc1nnc(C2CC2)s1)c1ccccn1 | 25.1 µM (active) | – |
| CCCCc1nc2cc(C(=O)N3CCCCC3CCO)ccc2o1 (stereo unspecified) | inactive | – |
| Cc1cc(-c2n[nH]c(=S)n2-c2ccc(C)c(C)c2)no1 | inactive | – |
| Cc1ccc(-c2nc3ccccc3[nH]2)cc1NC(=O)c1sc2ccccc2c1Cl | inactive | – |

| SMILES | Potency | activity change, negative = inhibition |
| --- | --- | --- |
| Cc1cnc(NC(=O)CSc2c(Cl)cccc2Cl)s1 | inactive | – |
| COc1ccc(C(=O)C[n+]2ccc(N)c(C)c2C)cc1 | 7.94 µM (active) | – |
| N=c1oc2ccccc2cc1C(=O)N/N=C/c1ccccc1 | 8.91 µM (active) | – |
| CC(=O)Oc1cccc(C(=O)Nc2ccccc2NC(=O)c2cccc(OC(C)=O)c2)c1 | inactive | – |
| O=C(Nc1nnc(C2=COCCO2)o1)c1ccc([N+](=O)[O-])s1 | inactive | – |
| CC(C(=O)Nc1ccc(O)c(C(=O)O)c1)N1C(=O)/C(=C/c2cccs2)SC1=S (stereo unspecified) | inactive | – |
| Cc1cc(CN(C)C(=O)c2cc(COc3ccc(C)c(C)c3)on2)n[nH]1 | inactive | – |
| COc1ccccc1C(=O)NC(=S)Nc1ccccc1N1CCCCC1 | inactive | – |
| COc1ccc(NC(=O)c2cc(-c3ccc(C)cc3)on2)cc1 | inactive | – |
| COc1ccc(Br)cc1C(=O)NC(=S)Nc1cc(-c2nc3ccccc3[nH]2)ccc1C | inactive | – |
| CCCCCC(=O)NC(=S)NNC(=O)c1ccc([N+](=O)[O-])cc1 | 31.6 µM (active) | – |
| COc1cccc(C(=O)c2cc3ccc(O)cc3oc2=O)c1 | 14.1 µM (active) | – |
| C=CCOc1ccc(C(=O)Nc2ccccc2C(=O)N2CCCC2)cc1 | inactive | – |
| O=C(O)C1CCCN1C1=NS(=O)(=O)c2ccccc21 (stereo unspecified) | inactive | – |
| C=CCNc1nc(N)c([N+](=O)[O-])c(NC2CCCCC2)n1 | inactive | – |
| CCOc1cccc(/C=C/c2ccc3ccccc3n2)c1OC(C)=O | inactive | – |
| COc1cccc(NC(=O)COc2cc(C)cc3oc(=O)cc(C)c23)c1 | inactive | – |
| Cc1nc2ccc(C(=O)N/N=C/c3ccc(O)cc3)cc2[nH]1 | inactive | – |
| O=C(C1CCCN(S(=O)(=O)c2ccccc2)C1)N1CCN(c2ccc(F)cc2)CC1 (stereo unspecified) | inactive | – |
| O=C(Nc1cccc(-c2nc3ccccc3[nH]2)c1)c1ccc(C(=O)Nc2cccc(-c3nc4ccccc4[nH]3)c2)cc1 | inactive | – |
| COc1ccc(C(=O)NC2CC(C)(C)NC(C)(C)C2)cc1OC | inactive | – |
| NNC(=O)CNC(c1ccccc1)c1cc(Cl)ccc1NC(=O)c1ccccc1 (stereo unspecified) | inactive | – |
| CCn1c(SCC(=O)NC2CC2)nnc1-c1ccccc1OC | inactive | – |

| SMILES | Potency | activity change, negative = inhibition |
| --- | --- | --- |
| COc1cc(SC)ccc1C(=O)Nc1cc(C)ccn1 | inactive | – |
| O=C(NCc1cccnc1)c1cccc(-c2cc3ccccc3oc2=O)c1 | inactive | – |
| Cc1ccc(O)c(/C=N/NC(=O)COc2ccc3c(C)cc(=O)oc3c2)c1 | inactive | – |
| O=C(CCS(=O)(=O)c1ccccc1)NC1CCCC1 | inactive | – |
| Clc1ccc(-c2cc(-c3ccccn3)on2)c(Cl)c1 | 15.8 µM (active) | – |
| S=c1[nH]nc(-c2cc(-c3ccsc3)n[nH]2)n1-c1ccccc1 | 10 µM (active) | – |
| CC1(C)Cc2c(sc(NC(=O)C(=O)N3CCOCC3)c2C#N)CO1 | inactive | – |
| COC(=O)c1ccc2c(C(C)(C)O)c(C(C)(C)O)[nH]c2c1 | inactive | – |
| COc1ccc(-c2n[nH]c(C)c2-c2ccc(OC)c(OC)c2)c(O)c1 | inactive | – |
| COc1ccc(-n2ncc3c2CC(C)(C)CC3NC(=O)CCc2c(C)noc2C)cc1 (stereo unspecified) | inactive | – |
| CC(C)(C)C1C/C(=C/c2ccco2)C(=O)/C(=C/c2ccco2)C1 (stereo unspecified) | inactive | – |
| S=c1[nH]nc(-c2ccc(Cl)cc2)n1CC1CCCO1 (stereo unspecified) | inactive | – |
| Cc1cccc(N=C2NN=C(c3c[nH]c4ccccc34)CS2)c1 | inactive | – |
| COc1ccc(OCC(=O)Nc2ccc(NC(=O)c3ccco3)c(C)c2)cc1 | inactive | – |
| O=C1CSC(=S)N1/N=C/c1ccc(O)c([N+](=O)[O-])c1 | 25.1 µM (active) | – |
| COc1ccc(NC(=O)C(CC(C)C)NC(=O)C2CCC(C)CC2)cc1 (stereo unspecified) | inactive | – |
| CCn1c(-c2ccncc2)n[nH]c1=S | inactive | – |
| COc1cccc(/C=C2\C=C(c3ccc(C)cc3)OC2=O)c1OC(C)=O | inactive | – |
| Cc1cc(C2=NNC(=Nc3ccc(S(=O)(=O)N4CCOCC4)cc3)SC2)c(C)n1CC1CCCO1 (stereo unspecified) | inactive | – |
| COc1cc(C(=O)N/C(=C\c2cn(C)c3ccccc23)C(=O)N2CCOCC2)cc(OC)c1OC | inactive | – |
| N/C(=N\OC(=O)Cc1ccc([N+](=O)[O-])cc1)c1ccccn1 | inactive | – |
| COc1cccc(-c2nc3cc(C)ccc3o2)c1 | 14.1 µM (active) | – |
| CCCS(=O)(=O)N1CCN=C1SCc1cccc(F)c1 | inactive | – |

| SMILES | Potency | activity change, negative = inhibition |
| --- | --- | --- |
| Cc1cc(S(=O)(=O)N2CCOCC2)ccc1OCC(=O)Nc1cccc(C(F)(F)F)c1 | inactive | – |
| COc1cnc(-c2ccccn2)nc1Oc1ccc(C(C)(C)C)cc1 | inactive | – |
| COc1ccccc1CN1CCNC(=O)C1CC(=O)N(C)CC1CCOCC1 (stereo unspecified) | inactive | – |
| CC1CCC2CCCCC2N1C(=O)c1cc([N+](=O)[O-])cc([N+](=O)[O-])c1 (stereo unspecified) | inactive | – |
| C[C@H]1Cc2c(-c3ccccc3)nc3c(c2CO1)CN(S(=O)(=O)c1ccc(Cl)c2nonc12)CC3 | – | 1.27% [at 11.5 µM] |
| COc1ccc2oc(-c3cccc(NC(=O)CSc4ccc(Cl)cc4)c3)nc2c1 | inactive | – |
| COc1cc2c(C(=O)N(C)c3cc(Cl)ccc3OC)cn(C)c(=O)c2cc1OC | inactive | – |
| c1ccc(-c2cc(-c3ccccc3)[nH]n2)cc1 | inactive | – |
| O=C(C[n+]1ccccc1)N/N=C/c1ccc(O)cc1 | inactive | – |
| OC(c1nc2ccccc2[nH]1)C(O)C(O)C(O)c1nc2ccccc2[nH]1 (stereo unspecified) | inactive | – |
| C[C@@H](NC(=O)OC(C)(C)C)c1nnc(S(=O)(=O)Cc2ccccc2)o1 | inactive | – |
| N=c1oc2ccccc2cc1C(=O)NCc1ccccc1 | inactive | – |
| Cc1cccc(NC(=O)c2cc(S(=O)(=O)N3CCC4(CC3)OCCO4)ccc2F)c1 | inactive | – |
| CCOC(=O)C1CCN(C(=O)C2CCCN(S(=O)(=O)c3ccc(OC)c(Cl)c3)C2)CC1 (stereo unspecified) | inactive | – |
| COc1ccc(C(=O)C[n+]2ccc(C)cc2)cc1 | inactive | – |
| Cc1cnc(NC(=O)c2ccccn2)s1 | 15.8 µM (active) | – |
| COc1ccccc1C(=O)Nc1ccc(NC(=O)c2ccco2)c(C)c1 | 15.8 µM (active) | – |
| Cn1cccc1-c1nc2ccccc2n1C | inactive | – |
| COc1ccc(OC)c(-n2c(=S)[nH]c3cc(C(=O)N4CCCCC4)ccc3c2=O)c1 | inactive | – |
| Cc1ccnc(NC(=O)c2ccoc2C)c1 | 11.2 µM (active) | – |
| O=C(O)CCCCc1nc2ccccc2s1 | inactive | – |
| O=C1Nc2ccc(Br)cc2/C1=N/N=C/C1=C(N2CCOCC2)C(=C\c2ccccc2)/CC1 | 14.1 µM (active) | – |
| CCOc1ccc(N/C=C/C(=O)c2ccccc2)cc1 | inactive | – |

| SMILES | Potency | activity change, negative = inhibition |
| --- | --- | --- |
| COc1cc(OC)cc(C(=O)OCC(=O)Nc2ccc(F)cc2F)c1 | inactive | – |
| O=C(Nc1cccc(S(=O)(=O)Nc2ccc(Cl)cc2)c1)c1ccc2c(c1)OCCO2 | inactive | – |
| CCCNC(=O)CCc1c(C)nc2c(c(C)nn2-c2ccc(C)cc2)c1C | inactive | – |
| Cc1ccc(NS(=O)(=O)c2c(C)[nH]c(C)c2C(=O)N2CCCCC2)c(C)c1 | inactive | – |
| Cc1nc(NC(=O)c2ccc3c(c2)OCCO3)ccc1Br | inactive | – |
| O=C(NC(=S)NC1CCS(=O)(=O)C1)c1cccc([N+](=O)[O-])c1 (stereo unspecified) | inactive | – |
| Cc1cnc(NC(=O)c2ccc(Cl)nc2)s1 | inactive | – |
| CC(=O)Nc1ccc(NC(=O)CN2C(=O)COc3ccc(S(=O)(=O)N4CCCCC4)cc32)cc1 | inactive | – |
| COc1ccc(-c2ccc(OC(=O)NC3CCS(=O)(=O)C3)cc2)cc1 (stereo unspecified) | inactive | – |
| Cc1cccc(NC(=O)C2CCCN(C(=O)Nc3ccc(F)cc3)C2)c1C (stereo unspecified) | inactive | – |
| COc1ccc(S(=O)(=O)NCCOc2ccccc2)cc1F | inactive | – |
| COc1nc(-c2ccc(Cl)cc2)ccc1-c1noc(-c2cccs2)n1 | inactive | – |
| CC1CCC(NC(=O)CN(C)S(=O)(=O)c2ccc3c(c2)c(=O)n(C)c(=O)n3C)CC1 (stereo unspecified) | inactive | – |
| COc1ccccc1-n1c(-c2cc(-c3ccco3)[nH]n2)n[nH]c1=S | 3.55 µM (active) | – |
| COc1ccc(-c2cn3cccnc3n2)cc1 | inactive | – |
| Cc1cc(-c2n[nH]c(=S)n2/N=C/c2ccco2)n[nH]1 | inactive | – |
| O=C(Nc1nnc(C2CC2)s1)c1cc(Cl)sc1Cl | inactive | – |
| COc1ccccc1CC(=O)Nc1ccc(F)cc1F | inactive | – |
| COc1cccc(/C=C/c2ccc3ccccc3n2)c1OC(C)=O | 25.1 µM (active) | – |
